For 10 sequences, binding signal results are on record in article PMC11006913.

Test in all cases: PBM; 200 nM protein, PBS
Holding throughout (details): dsDNA, one strand shown

In assay [1] the target is T1, NKX2-4 (Homo sapiens, UniProt Q9H2Z4 175-261, P217L).
T1 sequence: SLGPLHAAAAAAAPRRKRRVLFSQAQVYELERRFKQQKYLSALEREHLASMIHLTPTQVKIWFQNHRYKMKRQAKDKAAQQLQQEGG

Assay [2] addresses HOXB9 (Homo sapiens, UniProt P17482 171-250, T197M).
The target of assay [3] is T2, NKX2-4 (Homo sapiens, UniProt Q9H2Z4 175-261, T231S).
T2 sequence: T1 sequence with L43P, T57S

Assay [4] has as its target T3, NKX2-4 (Homo sapiens, UniProt Q9H2Z4 175-261).
T3 sequence: T1 sequence with L43P

For assay [5], the target named is HOXB9 (Homo sapiens, UniProt P17482 171-250).
Chain of HOXB9 (Homo sapiens, UniProt P17482 171-250) (P17482 171-250): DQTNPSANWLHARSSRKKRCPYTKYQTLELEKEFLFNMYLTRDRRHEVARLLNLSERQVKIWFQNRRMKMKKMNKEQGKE
Assay [6] deals with HOXD13 (Homo sapiens, UniProt P35453 263-343, T313R).
Chain of HOXD13 (Homo sapiens, UniProt P35453 263-343, T313R) (P35453 263-343 T313R): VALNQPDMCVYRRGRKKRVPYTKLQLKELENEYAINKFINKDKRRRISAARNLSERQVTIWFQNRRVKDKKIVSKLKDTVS
Assay [7] has as its target HOXD13 (Homo sapiens, UniProt P35453 263-343).
Assay [8] deals with T4, NKX2-4 (Homo sapiens, UniProt Q9H2Z4 175-261, R246Q).
T4 sequence: T1 sequence with L43P, R72Q

Assay [9] deals with HOXD13 (Homo sapiens, UniProt P35453 263-343, T313A).
Chain of HOXD13 (Homo sapiens, UniProt P35453 263-343, T313A) (P35453 263-343 T313A): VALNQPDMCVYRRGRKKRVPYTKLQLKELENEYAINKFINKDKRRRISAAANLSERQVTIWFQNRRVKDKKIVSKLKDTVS
Assay [10] deals with HOXB9 (Homo sapiens, UniProt P17482 171-250, R186Q).
Chain of HOXB9 (Homo sapiens, UniProt P17482 171-250, R186Q) (P17482 171-250 R186Q): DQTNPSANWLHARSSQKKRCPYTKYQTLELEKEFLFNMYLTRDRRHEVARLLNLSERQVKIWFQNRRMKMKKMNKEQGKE
In assay [11] the target is CRX (Homo sapiens, UniProt O43186 26-111).
Chain of CRX (Homo sapiens, UniProt O43186 26-111) (O43186 26-111): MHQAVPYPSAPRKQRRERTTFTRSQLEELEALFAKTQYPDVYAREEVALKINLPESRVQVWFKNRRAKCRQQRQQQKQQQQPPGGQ
The target in assay [12] is CRX (Homo sapiens, UniProt O43186 26-111, E42D).
Chain of CRX (Homo sapiens, UniProt O43186 26-111, E42D) (O43186 26-111 E42D): as the sequence (O43186 26-111) above, with E17D counted along it
The target in assay [13] is CRX (Homo sapiens, UniProt O43186 26-111, R41L).
Chain of CRX (Homo sapiens, UniProt O43186 26-111, R41L) (O43186 26-111 R41L): as the sequence (O43186 26-111) above, with R16L counted along it
Assay [14] has as its target T5, SIX6 (Homo sapiens, UniProt O95475 114-200, L167I).
T5 sequence: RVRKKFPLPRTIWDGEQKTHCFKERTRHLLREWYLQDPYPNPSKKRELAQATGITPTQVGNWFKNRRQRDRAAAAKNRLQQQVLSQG

Assay [15] deals with T6, SIX6 (Homo sapiens, UniProt O95475 114-200, L143V).
T6 sequence: T5 sequence with L30V, I54L

Assay [16] deals with T7, SIX6 (Homo sapiens, UniProt O95475 114-200, H141N).
T7 sequence: T5 sequence with H28N, I54L

The target of assay [17] is T8, SIX6 (Homo sapiens, UniProt O95475 114-200, T165P).
T8 sequence: T5 sequence with T52P, I54L

Assay [18] concerns the target T9, SIX6 (Homo sapiens, UniProt O95475 114-200, L167M).
T9 sequence: T5 sequence with I54M

Assay [19] concerns the target T10, SIX6 (Homo sapiens, UniProt O95475 114-200, L143M).
T10 sequence: T5 sequence with L30M, I54L

The target of assay [20] is T11, SIX6 (Homo sapiens, UniProt O95475 114-200, L143I).
T11 sequence: T5 sequence with L30I, I54L

For assay [21], the target named is T12, SIX6 (Homo sapiens, UniProt O95475 114-200, T165G).
T12 sequence: T5 sequence with T52G, I54L

The target of assay [22] is T13, SIX6 (Homo sapiens, UniProt O95475 114-200, T139Q).
T13 sequence: T5 sequence with T26Q, I54L

Assay [23] has as its target T14, SIX6 (Homo sapiens, UniProt O95475 114-200, T165A).
T14 sequence: T5 sequence with T52A, I54L

For assay [24], the target named is T15, SIX6 (Homo sapiens, UniProt O95475 114-200, L167V).
T15 sequence: T5 sequence with I54V

Assay [25] has as its target T16, SIX6 (Homo sapiens, UniProt O95475 114-200).
T16 sequence: T5 sequence with I54L

In assay [26] the target is T17, SIX6 (Homo sapiens, UniProt O95475 114-200, T165I).
T17 sequence: T5 sequence with T52I, I54L

The next assay deals with PITX2 (Homo sapiens, UniProt Q99697 72-157).
The target in another assay is NKX2-5 (Homo sapiens, UniProt P52952 125-210).
Chain of NKX2-5 (P52952 125-210): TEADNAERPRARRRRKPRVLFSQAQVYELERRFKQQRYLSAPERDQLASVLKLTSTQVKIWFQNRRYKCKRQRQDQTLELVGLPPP

Residue numbers refer to the chain shown, from its start.

Chain of HOXD13 (Homo sapiens, UniProt P35453 263-343) (P35453 263-343): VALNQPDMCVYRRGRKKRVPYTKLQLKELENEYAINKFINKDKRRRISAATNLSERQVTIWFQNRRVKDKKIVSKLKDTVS
Chain of HOXB9 (Homo sapiens, UniProt P17482 171-250, T197M) (P17482 171-250 T197M): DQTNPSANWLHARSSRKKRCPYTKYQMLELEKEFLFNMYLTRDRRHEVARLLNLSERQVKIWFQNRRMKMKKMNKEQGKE

GCGCCGCC: the binding signal in the assay with NKX2-4 [1] is 9.93 upbm affinity estimate (log intensity, higher = more binding, comparable within an allelic series); with HOXB9 [2] it was 8.49 upbm affinity estimate (log intensity, higher = more binding, comparable within an allelic series); with NKX2-4 [3] it was 9.45 upbm affinity estimate (log intensity, higher = more binding, comparable within an allelic series); in the assay with NKX2-4 [4], 9.72 upbm affinity estimate (log intensity, higher = more binding, comparable within an allelic series); with HOXB9 [5], 8.66 upbm affinity estimate (log intensity, higher = more binding, comparable within an allelic series); in the assay with HOXD13 [6], 9.49 upbm affinity estimate (log intensity, higher = more binding, comparable within an allelic series). Besides, the binding signal in the assay with HOXD13 [7] was 9.76 upbm affinity estimate (log intensity, higher = more binding, comparable within an allelic series); with NKX2-4 [8], 9.62 upbm affinity estimate (log intensity, higher = more binding, comparable within an allelic series); in the assay with HOXD13 [9], 9.79 upbm affinity estimate (log intensity, higher = more binding, comparable within an allelic series); in the assay with HOXB9 [10], 8.63 upbm affinity estimate (log intensity, higher = more binding, comparable within an allelic series).

As to AGATTATG, the binding signal with CRX [11] is 12.7 upbm affinity estimate (log intensity, higher = more binding, comparable within an allelic series); with CRX [12], 12.6 upbm affinity estimate (log intensity, higher = more binding, comparable within an allelic series); with CRX [13], 12.6 upbm affinity estimate (log intensity, higher = more binding, comparable within an allelic series).

As for CCCTGCGC, the binding signal with NKX2-4 [1] is 9.21 upbm affinity estimate (log intensity, higher = more binding, comparable within an allelic series); with SIX6 [14], 8.93 upbm affinity estimate (log intensity, higher = more binding, comparable within an allelic series); in the assay with SIX6 [15], 8.85 upbm affinity estimate (log intensity, higher = more binding, comparable within an allelic series); in the assay with NKX2-4 [3], 9.11 upbm affinity estimate (log intensity, higher = more binding, comparable within an allelic series); in the assay with SIX6 [16], 8.92 upbm affinity estimate (log intensity, higher = more binding, comparable within an allelic series); with SIX6 [17], 8.96 upbm affinity estimate (log intensity, higher = more binding, comparable within an allelic series). Further, the binding signal with SIX6 [18] is 8.94 upbm affinity estimate (log intensity, higher = more binding, comparable within an allelic series); with NKX2-4 [4], 9.27 upbm affinity estimate (log intensity, higher = more binding, comparable within an allelic series); with SIX6 [19], 8.96 upbm affinity estimate (log intensity, higher = more binding, comparable within an allelic series); with SIX6 [20], 8.9 upbm affinity estimate (log intensity, higher = more binding, comparable within an allelic series); in the assay with SIX6 [21], 8.89 upbm affinity estimate (log intensity, higher = more binding, comparable within an allelic series); in the assay with SIX6 [22], 8.98 upbm affinity estimate (log intensity, higher = more binding, comparable within an allelic series). The binding signal with SIX6 [23] was 8.88 upbm affinity estimate (log intensity, higher = more binding, comparable within an allelic series); with SIX6 [24] it was 9 upbm affinity estimate (log intensity, higher = more binding, comparable within an allelic series); with NKX2-4 [8], 9.27 upbm affinity estimate (log intensity, higher = more binding, comparable within an allelic series); in the assay with SIX6 [25], 8.86 upbm affinity estimate (log intensity, higher = more binding, comparable within an allelic series); with SIX6 [26] it was 8.88 upbm affinity estimate (log intensity, higher = more binding, comparable within an allelic series).

As to CACCAGTC, the binding signal with CRX [11] is 8.16 upbm affinity estimate (log intensity, higher = more binding, comparable within an allelic series); with CRX [12] it was 8.23 upbm affinity estimate (log intensity, higher = more binding, comparable within an allelic series); in the assay with CRX [13], 8.2 upbm affinity estimate (log intensity, higher = more binding, comparable within an allelic series).

Take GCGTGACC: the binding signal is 8.46 upbm affinity estimate (log intensity, higher = more binding, comparable within an allelic series) in the assay with CRX [11]; 8.49 upbm affinity estimate (log intensity, higher = more binding, comparable within an allelic series) with CRX [12]; 8.39 upbm affinity estimate (log intensity, higher = more binding, comparable within an allelic series) in the assay with CRX [13].

CGCTAATC: the binding signal with CRX [11] was 12.8 upbm affinity estimate (log intensity, higher = more binding, comparable within an allelic series); with PITX2, 12.2 upbm affinity estimate (log intensity, higher = more binding, comparable within an allelic series); in the assay with CRX [13], 12.3 upbm affinity estimate (log intensity, higher = more binding, comparable within an allelic series).

Regarding AAGTAATA, the binding signal is 10.4 upbm affinity estimate (log intensity, higher = more binding, comparable within an allelic series) with CRX [11]; 10.3 upbm affinity estimate (log intensity, higher = more binding, comparable within an allelic series) with CRX [12]; 10.1 upbm affinity estimate (log intensity, higher = more binding, comparable within an allelic series) with CRX [13].

As to ACGCCACG, the binding signal is 8.27 upbm affinity estimate (log intensity, higher = more binding, comparable within an allelic series) with CRX [11]; 8.14 upbm affinity estimate (log intensity, higher = more binding, comparable within an allelic series) with CRX [12]; 8.23 upbm affinity estimate (log intensity, higher = more binding, comparable within an allelic series) with CRX [13].

As to GGTGCTTA, the binding signal with CRX [11] was 11 upbm affinity estimate (log intensity, higher = more binding, comparable within an allelic series); with CRX [12], 10.9 upbm affinity estimate (log intensity, higher = more binding, comparable within an allelic series); in the assay with CRX [13], 10.4 upbm affinity estimate (log intensity, higher = more binding, comparable within an allelic series); in the assay with NKX2-5, 10.4 upbm affinity estimate (log intensity, higher = more binding, comparable within an allelic series).

For GGAGACCC, the binding signal with CRX [11] was 8.12 upbm affinity estimate (log intensity, higher = more binding, comparable within an allelic series); in the assay with CRX [12], 8.25 upbm affinity estimate (log intensity, higher = more binding, comparable within an allelic series); in the assay with CRX [13], 8.36 upbm affinity estimate (log intensity, higher = more binding, comparable within an allelic series).
